Source: the supplement of paper PMC6555819

Legend:
Experiment in all cases: PBM binding z-score (relative to random genomic background probes); higher = stronger binding; sequences stand for … in GC…GCGATTGACAGCGTAGAATGAAGG
[1] = test system: FXR:RXRa (NR concentration 270 nM, RXRa partner concentration 90 nM)
Procedure, shortened: (§1)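 Random background probes are the reference for binding z-scores. These scores derive from regression-normalized fluorescence on custom Agilent 4×180K protein-binding microarrays incubated 1 h with ligand-free nuclear receptor dimers. Binding was detected with antibodies against each partner (one per run).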

[2] = test system: LXRa:RXRa (NR concentration 270 nM, RXRa partner concentration 90 nM)
Procedure, shortened: as §1

[3] = test system: LXRa homodimer (NR concentration 270 nM)
Procedure, shortened: as §1

[4] = test system: LXRb:RXRa (NR concentration 270 nM, RXRa partner concentration 90 nM)
Procedure, shortened: as §1

[5] = test system: LXRb homodimer (NR concentration 270 nM)
Procedure, shortened: as §1

[6] = test system: PPARa:RXRa (NR concentration 270 nM, RXRa partner concentration 90 nM)
Procedure, shortened: as §1

[7] = test system: PPARg:RXRa (NR concentration 180 nM, RXRa partner concentration 90 nM)
Procedure, shortened: as §1

[8] = test system: PPARg:RXRa 270nM:90nM, anti-RXR (NR concentration 270 nM, RXRa partner concentration 90 nM)
Procedure, shortened: as §1

[9] = test system: PPARg:RXRa 30nM:10nM, anti-RXR (NR concentration 30 nM, RXRa partner concentration 10 nM)
Procedure, shortened: as §1

[10] = test system: PPARg:RXRa 90nM:30nM, anti-RXR (NR concentration 90 nM, RXRa partner concentration 30 nM)
Procedure, shortened: as §1

[11] = test system: PPARg:RXRa DBDmut IVT, anti-RXR (DBD mutation: RXRa K156A/R161A, NR concentration 270 nM, RXRa partner concentration 90 nM)
Procedure, shortened: as §1

[12] = test system: PPARg:RXRa IVT, anti-PPARg (NR concentration 270 nM, RXRa partner concentration 90 nM)
Procedure, shortened: as §1

[13] = test system: PPARg DBDmut:RXRa IVT, anti-PPARg (DBD mutation: PPARg1 K132A/R137A, NR concentration 270 nM, RXRa partner concentration 90 nM)
Procedure, shortened: as §1

[14] = test system: PPARg DBDmut IVT, anti-PPARg (DBD mutation: PPARg1 K132A/R137A, NR concentration 270 nM)
Procedure, shortened: as §1

[15] = test system: PPARg homodimer (NR concentration 180 nM)
Procedure, shortened: as §1

[16] = test system: PXR:RXRa (NR concentration 270 nM, RXRa partner concentration 90 nM)
Procedure, shortened: as §1

[17] = test system: PXR homodimer (NR concentration 270 nM)
Procedure, shortened: as §1

[18] = test system: RARa:RXR (NR concentration 270 nM, RXRa partner concentration 90 nM)
Procedure, shortened: as §1

[19] = test system: RARa homodimer (NR concentration 270 nM)
Procedure, shortened: as §1

[20] = test system: RARb:RXRa (NR concentration 270 nM, RXRa partner concentration 90 nM)
Procedure, shortened: as §1

Sequence	PBM binding z-score [1]	PBM binding z-score [2]	PBM binding z-score [3]	PBM binding z-score [4]	PBM binding z-score [5]	PBM binding z-score [6]	PBM binding z-score [7]	PBM binding z-score [8]	PBM binding z-score [9]	PBM binding z-score [10]	PBM binding z-score [11]	PBM binding z-score [12]	PBM binding z-score [13]	PBM binding z-score [14]	PBM binding z-score [15]	PBM binding z-score [16]	PBM binding z-score [17]	PBM binding z-score [18]	PBM binding z-score [19]	PBM binding z-score [20]
CGTCAAAGTTCAACTAAGGAAACGTAAAGCACGC	7.38	6.47	3.78	4.2	2.11	5.18	5.11	5.68	2.56	4.69	0.565	1.62	1.02	0.369	3.9	4.87	2.97	4.48	1.12	5.19
AGAATGAGGTTACCAAAGATCAGGGCAACGCTTG	2.12	6.55	-0.189	3.11	-0.372	3.61	3.06	3.12	1.15	2.34	3.79	3.77	0.564	0.291	0.848	1.81	-0.116	2.47	-0.187	2.43
TCACATAGGTAAATGCTAGGTGAAAGTCCGATCT	0.401	0.564	-0.036	0.378	-0.343	1.03	0.475	1.83	3.11	2.49	2.22	1.12	0.19	-0.0289	-0.198	0.34	-0.0319	0.692	-0.153	0.251
TAGCCTTGGTCATGCGGGCCAGTATAGTGTCGGC	-0.908	-1.14	-0.986	-1.09	-0.961	-0.707	-0.423	-0.768	-0.886	-0.995	-0.432	0.0959	-0.481	-0.0984	-1.18	-0.758	-1.18	-0.757	-1.23	0.534
TTACCAAGGTGAGCTGAGGTCCTTGATCCAACTC	0.6	-0.364	-0.744	-0.383	-1.22	0.604	-0.286	0.115	-0.357	-0.0305	0.555	1.8	-0.248	-1.12	-0.702	1.26	-0.737	0.613	-1.39	1.04
CGTCTAAGGTCAATGCTAGGTCAGTGAAAGCATT	7.02	5.82	2.56	4.58	1.34	5.36	4.53	5.68	1.9	4.12	3.81	4	-0.172	-0.413	4.57	4.95	1.41	6.06	0.698	5.35
CCGACTGGGCCAAAGGTCATTGATTCCAATGCTC	4.37	4.94	3.7	4.49	0.0732	6.09	11	10	8.79	12.1	3.83	5.72	-0.642	0.24	4.69	5.36	1.79	5.72	0.97	4.52
TCATATTGGTAAAGGTGAAAGTCGAACGATATGA	0.751	1.1	-0.299	1.19	0.0352	2.58	1.89	3.8	3.95	3.9	1.58	1.69	0.994	1.2	1.15	0.712	-0.162	1.25	0.406	1.94
CGTCCAAGGTCAATGCTAGGTCAGTGAAAGCATT	6.67	5.72	2.67	3.98	0.958	5.11	4.02	4.74	1.16	3.17	3.41	3.83	0.477	0.749	6.35	5.01	1.68	6.41	1.72	5.23
CAAACTAGGTCACAGAGGTCAATGTCCGTGCGTA	6.85	6.22	6.83	6.14	1.81	6.32	10	8.44	6.44	8.59	8.72	9.05	4.01	2.12	4.75	6.6	10.6	7.36	2.65	5.17
CGAACCAGGTCATCCAGGACAGTGAATACATTGA	5.37	3.75	1	3.05	0.375	4.67	4.89	4.6	1.51	3.59	5.15	5.48	1.46	0.673	2.01	2.98	3.52	3.1	1.01	3.95
TGAATGAGGTTATAAGATCAGTGAACGTTGCAAA	1.18	1.34	-0.254	1.17	-0.0173	2.66	1.29	1.72	0.94	1.35	1.21	1.6	1.17	0.745	0.394	0.814	0.0458	1.62	0.171	1.25
CCTCGGAGGACAACAGGAGGTCAGAACTGCCAGA	0.84	1.86	1.93	1.49	-0.518	1.78	0.525	-0.182	-0.754	-0.55	0.236	0.269	-1.45	-1.02	1.52	1.92	0.393	2.08	0.134	2.68
CCTGACGGGTCACTCCAGGTTATAGCATCGGAGT	3.43	7.46	1.51	4.58	-0.132	3.79	1.84	2.43	0.306	1.44	1.01	2.14	-0.43	-0.483	1.81	4.64	0.176	3.34	-0.12	3.31
